The values that follow come from publication PMC12820563, “FoxP3 forms a head-to-head dimer in vivo and stabilizes its multimerization on adjacent microsatellites”.

In all, about 16,000 sequences were measured (“rpm ratio (pull-down/input)”: median about 0.94, highest 2% from about 1.7 on). Many of the other results were omitted from the sample, so the highest values are more common in it than they were.

This assay has as its target T1, MBP-FoxP1dN (Mus musculus, UniProt P58462 326-579).
T1 sequence: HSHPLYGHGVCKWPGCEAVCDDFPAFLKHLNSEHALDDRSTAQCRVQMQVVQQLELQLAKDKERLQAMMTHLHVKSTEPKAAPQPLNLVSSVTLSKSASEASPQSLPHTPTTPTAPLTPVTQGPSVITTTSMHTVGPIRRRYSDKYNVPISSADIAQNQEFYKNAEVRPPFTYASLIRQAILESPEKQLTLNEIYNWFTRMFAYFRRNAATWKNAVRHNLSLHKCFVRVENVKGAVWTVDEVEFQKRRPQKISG
The assay is described as follows: PD-seq (MBP pull-down with sequencing); 20 mM Tris-HCl pH 7.5, 100 mM NaCl, 1.5 mM MgCl2, 0.4 uM protein, 0.1 uM dsDNA library, 30 min, room temperature, amylose pull-down; high values mean tight binding. The following applies: protein: recombinant; tags: His6-MBP; chain copies: 2; dsDNA, one strand shown. In outline: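 A degenerate double-stranded DNA library, filled in with Klenow, was added at 0.1 µM to 0.4 µM His6-MBP-tagged mouse FoxP3 or FoxP1 fragment lacking the N-terminus, expressed in E. coli. Incubation lasted 30 min at room temperature in Tris pH 7.5 buffer with NaCl and MgCl2, after which complexes were collected on amylose resin, washed three times, digested with proteinase K to free the DNA, barcoded by PCR and sequenced by Illumina. Binding is the pooled-replicate reads-per-million enrichment of pull-down over input.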
In the case of “GATGATTGTTCTCCCAGCTGATGAATTTGGTTATTCGAGTAAACAAATTTTCCTAATCTTTCTGTTCAAGCGCCATCTAC”, the binding signal was 1.15 RPM ratio (pull-down/input). Turning to “GATGATTGTTCTCCCAGCTGATGAATTTTCCACTTCGAGTAAACAAATTTTCCTAATCTTTCTGTTCAAGCGCCATCTAC”, the binding signal is 0.903 RPM ratio (pull-down/input). With “GATGATTGTTCTCCCAGCTGATGAATTGTGTGTGTCGAGTAAACAAATTTTCCTAATCTTTCTGTTCAAGCGCCATCTAC”, the binding signal is 1.52 RPM ratio (pull-down/input).

With “GATGATTGTTCTCCCAGCTGATGAATTGTAAACATCGAGTAAACAAATTTTCCTAATCTTTCTGTTCAAGCGCCATCTAC”, the binding signal is 2.78 RPM ratio (pull-down/input). To “GATGATTGTTCTCCCAGCTGATGAATTAGCAGTCTCGAGTAAACAAATTTTCCTAATCTTTCTGTTCAAGCGCCATCTAC” belongs 0.877 RPM ratio (pull-down/input); to “GATGATTGTTCTCCCAGCTGATGAATTATGTTTGTCGAGTAAACAAATTTTCCTAATCTTTCTGTTCAAGCGCCATCTAC”, 2.67 RPM ratio (pull-down/input). Take “GATGATTGTTCTCCCAGCTGATGAATTTTGATGGTCGAGTAAACAAATTTTCCTAATCTTTCTGTTCAAGCGCCATCTAC”: the binding signal was 1.04 RPM ratio (pull-down/input). For “GATGATTGTTCTCCCAGCTGATGAATTAACTACCTCGAGTAAACAAATTTTCCTAATCTTTCTGTTCAAGCGCCATCTAC”, the binding signal was 0.879 RPM ratio (pull-down/input). Turning to “GATGATTGTTCTCCCAGCTGATGAATTGTTATGTTCGAGTAAACAAATTTTCCTAATCTTTCTGTTCAAGCGCCATCTAC”, the binding signal was 2.01 RPM ratio (pull-down/input). “GATGATTGTTCTCCCAGCTGATGAATTCGCCCGATCGAGTAAACAAATTTTCCTAATCTTTCTGTTCAAGCGCCATCTAC”: the binding signal is 0.901 RPM ratio (pull-down/input). The same measure for “GATGATTGTTCTCCCAGCTGATGAATTCGGGTAGTCGAGTAAACAAATTTTCCTAATCTTTCTGTTCAAGCGCCATCTAC”: 0.855 RPM ratio (pull-down/input); for “GATGATTGTTCTCCCAGCTGATGAATTCTGTTTATCGAGTAAACAAATTTTCCTAATCTTTCTGTTCAAGCGCCATCTAC”: 2.76 RPM ratio (pull-down/input); for “GATGATTGTTCTCCCAGCTGATGAATTATTGAAATCGAGTAAACAAATTTTCCTAATCTTTCTGTTCAAGCGCCATCTAC”: 1.23 RPM ratio (pull-down/input). The same measure for “GATGATTGTTCTCCCAGCTGATGAATTGAGCGTGTCGAGTAAACAAATTTTCCTAATCTTTCTGTTCAAGCGCCATCTAC”: 0.844 RPM ratio (pull-down/input); for “GATGATTGTTCTCCCAGCTGATGAATTTGATTGGTCGAGTAAACAAATTTTCCTAATCTTTCTGTTCAAGCGCCATCTAC”: 0.963 RPM ratio (pull-down/input); for “GATGATTGTTCTCCCAGCTGATGAATTTGTATTTTCGAGTAAACAAATTTTCCTAATCTTTCTGTTCAAGCGCCATCTAC”: 2.62 RPM ratio (pull-down/input). In the case of “GATGATTGTTCTCCCAGCTGATGAATTTTTTAGGTCGAGTAAACAAATTTTCCTAATCTTTCTGTTCAAGCGCCATCTAC”, the binding signal is 0.925 RPM ratio (pull-down/input). Take “GATGATTGTTCTCCCAGCTGATGAATTTTGTTAGTCGAGTAAACAAATTTTCCTAATCTTTCTGTTCAAGCGCCATCTAC”: the binding signal is 1.82 RPM ratio (pull-down/input).

“GATGATTGTTCTCCCAGCTGATGAATTTATTACGTCGAGTAAACAAATTTTCCTAATCTTTCTGTTCAAGCGCCATCTAC”: the binding signal was 1.11 RPM ratio (pull-down/input). On to “GATGATTGTTCTCCCAGCTGATGAATTATATTTGTCGAGTAAACAAATTTTCCTAATCTTTCTGTTCAAGCGCCATCTAC”, for which the binding signal was 2.29 RPM ratio (pull-down/input).

Regarding “GATGATTGTTCTCCCAGCTGATGAATTGTTTGCATCGAGTAAACAAATTTTCCTAATCTTTCTGTTCAAGCGCCATCTAC”, the binding signal was 2.26 RPM ratio (pull-down/input). The same measure for “GATGATTGTTCTCCCAGCTGATGAATTTTGGTATTCGAGTAAACAAATTTTCCTAATCTTTCTGTTCAAGCGCCATCTAC”: 1.06 RPM ratio (pull-down/input).

“GATGATTGTTCTCCCAGCTGATGAATTGGTGTAATCGAGTAAACAAATTTTCCTAATCTTTCTGTTCAAGCGCCATCTAC”: the binding signal was 1.49 RPM ratio (pull-down/input). For the sequence “GATGATTGTTCTCCCAGCTGATGAATTATTTTAGTCGAGTAAACAAATTTTCCTAATCTTTCTGTTCAAGCGCCATCTAC”, the binding signal is 1.21 RPM ratio (pull-down/input). With “GATGATTGTTCTCCCAGCTGATGAATTACAAGGTTCGAGTAAACAAATTTTCCTAATCTTTCTGTTCAAGCGCCATCTAC”, the binding signal was 1.09 RPM ratio (pull-down/input).

Turning to “GATGATTGTTCTCCCAGCTGATGAATTCGTCTTGTCGAGTAAACAAATTTTCCTAATCTTTCTGTTCAAGCGCCATCTAC”, the binding signal was 0.827 RPM ratio (pull-down/input). As for “GATGATTGTTCTCCCAGCTGATGAATTCTCTCTTTCGAGTAAACAAATTTTCCTAATCTTTCTGTTCAAGCGCCATCTAC”, the binding signal is 0.917 RPM ratio (pull-down/input). As for “GATGATTGTTCTCCCAGCTGATGAATTTATTTTGTCGAGTAAACAAATTTTCCTAATCTTTCTGTTCAAGCGCCATCTAC”, the binding signal was 1.62 RPM ratio (pull-down/input). To “GATGATTGTTCTCCCAGCTGATGAATTAGGTGGGTCGAGTAAACAAATTTTCCTAATCTTTCTGTTCAAGCGCCATCTAC” belongs 0.78 RPM ratio (pull-down/input). For the sequence “GATGATTGTTCTCCCAGCTGATGAATTTACTTTATCGAGTAAACAAATTTTCCTAATCTTTCTGTTCAAGCGCCATCTAC”, the binding signal was 1.46 RPM ratio (pull-down/input). Turning to “GATGATTGTTCTCCCAGCTGATGAATTACCGTGCTCGAGTAAACAAATTTTCCTAATCTTTCTGTTCAAGCGCCATCTAC”, the binding signal is 0.964 RPM ratio (pull-down/input). Turning to “GATGATTGTTCTCCCAGCTGATGAATTAGGCTTGTCGAGTAAACAAATTTTCCTAATCTTTCTGTTCAAGCGCCATCTAC”, the binding signal is 0.93 RPM ratio (pull-down/input). As for “GATGATTGTTCTCCCAGCTGATGAATTGTCCCTCTCGAGTAAACAAATTTTCCTAATCTTTCTGTTCAAGCGCCATCTAC”, the binding signal is 0.967 RPM ratio (pull-down/input).
